Here are results for 15 compounds from PubChem BioAssay (NCATS).

The structures appear in SMILES notation. Results filed as inconclusive are left out. Activity calls are given as the source filed them. Calls follow the shape of the dose curve; as a rule, active = well fitted activation curve with a large enough effect; inconclusive = small, poorly fitted or top-dose-only effect; inactive = no such curve, though single readings can be large or run the other way.

This assay in a line: qHTS for Activators of Parkin Expression: LOPAC Validation Assay (FLuc Reporter) (AID 720573). The note with it: Cell line, PRKN promoter firefly luciferase reporter, vehicle wells = 0, positive control = 100%; series mostly up to 46.1 µM. The source says: Parkin is an E3 ubiquitin ligase localized in the cytosol of cells expressed in many tissues, including brain, skeletal muscle, heart and liver tissues. One hour after stress induction by mitochondrial uncouplers (which mimic mitochondria damage by decreasing the mitochondrial inner membrane electrochemical gradient that is used to produce ATP), Parkin translocates from the cytosol to mitochondria in many cultured cell types, including neurons and HeLa cells. Administration of other mitochondrial poisons, such as Paraquat and azide in cells lacking mitochondrial DNA (mtDNA), induces Parkin translocation to mitochondria. […] It was proposed that Parkin (together with Pink1) mediates a mitochondrial quality control pathway to maintain organelle population fidelity by removing damaged mitochondria. Understanding the normal physiologic role of Parkin (and Pink1) may uncover novel treatment strategies for sporadic Parkinson's disease patients with mutation in these genes.
A cell based qHTS in 1536 well format was developed assess modulation of Parkin expression using a neuronal cell line that stably expresses a stably expresses a luminescent coincidence reporter (FLuc and NLuc reporters) behind the Parkin promoter. The LOPAC library is used to validate the assay for quantitative high-throughput screening. The data herein reports the signal from the FLuc reporter. An increase in this signal = activation of Parkin expression. For this assay , a positive control normalized signal increase corresponding to a high quality qHTS curve class in both luminescent channels is the desired outcome for this assay.
NIH Chemical Genomics Center [NCGC]
NIH Molecular Libraries Probe Centers Network [MLPCN]
Assay Submitter (PI): Richard Youle, National Institute of Neurological Disorders and Strokes (NINDS), NIH
[1] Narendra, D., et al., Parkin is recruited selectively to impaired mitochondria and promotes their autophagy. J Cell Biol, 2008. 183(5): p. 795-803.
[2] Suen, D.F., et al., Parkin overexpression selects against a deleterious mtDNA mutation in heteroplasmic cybrid cells. Proc Natl Acad Sci U S A, 2010. […] 11835-40.
[3] Cheng K, Inglese J. A coincedence reporter-gene system for high-throughput screening. Nat Methods. 2012: 9(10);937
Five microliters (1,500 cells/well) of the Parkin coincidence reporter cells were seeded to 1536 well assay plates (Greiner Catalog # 789173-F) and incubated at 37 C, 5% CO2 for 24 hours. Compounds (23 nL) were pinned using the Kalypsys robotic system equipped with 1536 pin head adaptor in 7-point dose response. The assay plates were incubated for additional 24 hr at 37 C, 5% CO2 followed by a volume reduction in each well to 2 uL using an automated plate washer/aspirator. Following the volume reduction,2 uL of FLuc detection reagent and plates were incubated for 10 minutes at room temperature. The FLuc luminescence signal was obtained using the PerkinElmer ViewLux plate imager and then 2 uL of NanoLuc detection reagent was added to the plates. After another 10 minute incubation, NanoLuc signal was obtained using the PerkinElmer ViewLux plate imager as before. Data from each channel was normalized to DMSO (neutral control) and the positive control compounds (100%).
(Quantitative high-throughput screening tests each substance at several concentrations.)
On to `O=P1(N(CCCl)CCCl)NCCCO1` (stereo not given), for which the outcome was inactive.

As to `CC(C)N(CCC(C(N)=O)(c1ccccc1)c1ccccn1)C(C)C` (stereo not given), the outcome was inactive.

On to `C=C(C)[C@H]1CN[C@H](C(=O)O)[C@H]1CC(=O)O`, for which the result was inactive.

As for `CC(NC(C)(C)C)C(=O)c1cccc(Cl)c1` (stereo not given), the compound was called inactive.

Turning to `O=c1[nH]oc2c1CCNC2`, the result was inactive.

Turning to `CCCCC/C=C\C/C=C\C/C=C\C/C=C\CCCC(=O)NCC(=O)O`, the call was inactive.

For the compound `COc1ccc2c(c1OC)C(=O)O[C@H]2[C@@H]1c2cc3c(cc2CCN1C)OCO3`, the call was inactive.

`CN1C(=O)CCS(=O)(=O)C1c1ccc(Cl)cc1` (stereo not given): the result was inactive.

`O=C(O)CCCc1ccc(N(CCCl)CCCl)cc1`: the compound was called inactive.

For the compound `CC(C)c1cccc(C(C)C)c1O`, the result was inactive.

For `Cc1ncsc1CCCl`, the result was inactive.

In the case of `NCCc1ccc(O)cc1`, the compound was classed as inactive.

For the compound `CCC1(c2ccc(N)cc2)CCC(=O)NC1=O` (stereo not given), the compound was called inactive.

Take `CC(C)(C)NCC(O)c1ccccc1Cl` (stereo not given): the compound was called inactive.

`O=C(CCCN1CCC2(CC1)C(=O)NCN2c1ccccc1)c1ccc(F)cc1`: the compound was classed as inactive.
